Test results from article PMC4336329 (PLoS ONE, 2015).
In all, about 310,000 compounds went through this assay and about 14,000 (4.5%) showed an effect of 50% or more. The effect is printed as a negative number. The full list was thinned out, with strong results kept by preference.
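Note: peak tail current of the secondary pulse compared with the same well before compound.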

What follows are compounds tested against human ether-à-go-go-related gene (hERG) potassium channel (human, UniProt Q12809) (assay: primary screen, population patch clamp on CHO cells stably expressing hERG; higher = less effect of the substance).
human ether-à-go-go-related gene (hERG) potassium channel, sequence (Q12809 whole entry, looked up): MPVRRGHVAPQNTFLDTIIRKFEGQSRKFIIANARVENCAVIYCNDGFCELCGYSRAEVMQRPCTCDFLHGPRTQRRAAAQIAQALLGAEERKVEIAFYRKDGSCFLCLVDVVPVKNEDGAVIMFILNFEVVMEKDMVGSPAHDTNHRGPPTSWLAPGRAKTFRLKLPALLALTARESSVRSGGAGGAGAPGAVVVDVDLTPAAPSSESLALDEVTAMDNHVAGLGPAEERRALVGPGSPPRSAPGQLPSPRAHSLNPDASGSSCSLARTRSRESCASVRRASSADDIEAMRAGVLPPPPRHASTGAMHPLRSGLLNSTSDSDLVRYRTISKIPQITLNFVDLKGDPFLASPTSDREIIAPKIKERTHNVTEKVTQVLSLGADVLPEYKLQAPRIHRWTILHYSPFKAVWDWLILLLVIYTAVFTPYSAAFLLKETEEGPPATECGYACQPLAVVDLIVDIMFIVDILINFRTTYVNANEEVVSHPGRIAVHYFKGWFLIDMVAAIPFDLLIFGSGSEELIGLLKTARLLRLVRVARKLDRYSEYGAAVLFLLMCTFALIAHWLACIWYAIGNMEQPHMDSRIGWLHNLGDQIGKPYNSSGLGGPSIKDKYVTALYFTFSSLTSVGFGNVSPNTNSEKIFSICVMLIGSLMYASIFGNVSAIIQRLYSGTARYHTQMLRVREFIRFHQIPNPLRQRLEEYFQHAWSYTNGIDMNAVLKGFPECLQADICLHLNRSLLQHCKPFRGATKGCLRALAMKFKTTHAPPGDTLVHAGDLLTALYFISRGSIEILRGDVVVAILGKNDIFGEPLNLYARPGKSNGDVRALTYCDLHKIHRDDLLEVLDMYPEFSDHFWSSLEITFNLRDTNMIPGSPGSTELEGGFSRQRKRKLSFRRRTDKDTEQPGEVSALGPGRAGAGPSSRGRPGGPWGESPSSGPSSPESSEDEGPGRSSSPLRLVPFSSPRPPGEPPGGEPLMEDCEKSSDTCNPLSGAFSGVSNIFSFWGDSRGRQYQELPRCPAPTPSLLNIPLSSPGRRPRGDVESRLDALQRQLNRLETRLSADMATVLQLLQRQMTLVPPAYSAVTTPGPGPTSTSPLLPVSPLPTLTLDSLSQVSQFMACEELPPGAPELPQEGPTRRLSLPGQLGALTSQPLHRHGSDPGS
`CCC(=O)N1CCN(c2ccc(Cl)cc2NC(=S)NC(=O)c2ccco2)CC1` was tested, and the “hERG current change (%, negative = inhibition) at 10uM” value was -0.88%. For `CN1CCN(c2nc3c(c(=O)n(C)c(=O)n3C)n2Cc2cccc(Br)c2)CC1`, the “hERG current change (%, negative = inhibition) at 10uM” value was -55.1%. With `Cc1nc2ccccc2c(=O)n1/N=C/c1ccc([N+](=O)[O-])o1` the “hERG current change (%, negative = inhibition) at 10uM” value was -53.3%. For `COC(=O)/C(=C\Nc1ccccc1N)c1ncc(C(F)(F)F)cc1Cl`, the “hERG current change (%, negative = inhibition) at 10uM” value was 3.74%. For `COc1ccc(CCC(=O)NCCOc2ccc(Cl)cc2)cc1`, the “hERG current change (%, negative = inhibition) at 10uM” value was -7.98%. In the case of `O=C1C2CCCN2C(=O)N1CCCCN1CCN(c2cccc(C(F)(F)F)c2)CC1` (stereo not drawn), the “hERG current change (%, negative = inhibition) at 10uM” value is reported as -60.9%. For `CC1(C)Cc2cccc(OCC(=O)NCc3cccs3)c2O1`, the “hERG current change (%, negative = inhibition) at 10uM” value was -0.101%. With `CCn1c(SCC(=O)N(Cc2ccccc2)C2CCS(=O)(=O)C2)nc2ccccc2c1=O` (stereo not drawn) the “hERG current change (%, negative = inhibition) at 10uM” value was -61%. With `O=C(NCc1cccnc1)c1cccnc1-c1nc2ccccc2s1` the “hERG current change (%, negative = inhibition) at 10uM” value was -14%. In the case of `Cn1nc(-c2ccc(Cl)cc2)c2cc(C(=O)NCCCN3CCOCC3)sc21`, the “hERG current change (%, negative = inhibition) at 10uM” value is reported as -13.1%. In the case of `CCNc1nn2ccccc2c1/C=C(\C#N)C(=O)OCC`, the “hERG current change (%, negative = inhibition) at 10uM” value is reported as -4.06%. For `COC(=O)c1cc2oc3ccccc3c2n1Cc1ccccn1`, the “hERG current change (%, negative = inhibition) at 10uM” value was -8.74%. `CCN(CC)CCNC(=O)C(=O)Nc1ccc2c(c1)N(S(=O)(=O)c1cccs1)CCC2` was tested, and the “hERG current change (%, negative = inhibition) at 10uM” value was -78.2%. In the case of `O=C(O)c1ccc(CSc2nnc(-c3cccnc3)n2-c2ccc(Br)cc2)cc1`, the “hERG current change (%, negative = inhibition) at 10uM” value is reported as 15.1%. With `O=c1cc(-c2ccccc2)cc(-c2ccccc2)n1CCO` the “hERG current change (%, negative = inhibition) at 10uM” value was -21.5%. For `C/C=C(/C)C(=O)O[C@@H]1[C@H](OC(=O)C=C(C)C)c2c(ccc3ccc(=O)oc23)OC1(C)C`, the “hERG current change (%, negative = inhibition) at 10uM” value was -0.258%. In the case of `CC(Oc1cccc2c1OC(C)(C)C2)C(=O)O` (stereo not drawn), the “hERG current change (%, negative = inhibition) at 10uM” value is reported as -5.47%. With `CCNc1nc2c(c(=O)n(C)c(=O)n2C)n1Cc1ccc(Cl)cc1` the “hERG current change (%, negative = inhibition) at 10uM” value was -7.07%. With `CCN(CC)C(=O)CSc1nc(N)c(C#N)c(-c2cccs2)c1C#N` the “hERG current change (%, negative = inhibition) at 10uM” value was 15.5%. With `N#C/C(=C\c1ccc(-c2cccc([N+](=O)[O-])c2)o1)C(=O)NCCN1CCOCC1` the “hERG current change (%, negative = inhibition) at 10uM” value was -47.2%. In the case of `COc1ccc(-c2nc3oc4cc(OC)ccc4c(=O)c3c(=O)n2Cc2ccco2)cc1`, the “hERG current change (%, negative = inhibition) at 10uM” value is reported as -27.5%. `Cc1ccc(C(=O)N/C(=C/c2ccco2)C(=O)O)cc1` was tested, and the “hERG current change (%, negative = inhibition) at 10uM” value was -3.15%. With `COc1ccc(C2=Nn3c(nnc3-c3ccco3)SC2)cc1` the “hERG current change (%, negative = inhibition) at 10uM” value was -63.6%. `CCn1cc(C(=O)N(C)Cc2ccc(OC(F)F)cc2)c(=O)c2ccc(C)nc21` was tested, and the “hERG current change (%, negative = inhibition) at 10uM” value was -65.1%. With `CCOc1ccc(C(=O)NCC(=O)N2CCC(C)CC2)cc1OCC` the “hERG current change (%, negative = inhibition) at 10uM” value was 3.68%. For `COc1ccc(OC)c(Nc2nc(NCCO)c3ccccc3n2)c1.Cl`, the “hERG current change (%, negative = inhibition) at 10uM” value was -44.4%. With `Cc1ccc(N2CCN(C(=O)c3cc(-c4ccc(F)cc4)[nH]c3C)CC2C)cc1` (stereo not drawn) the “hERG current change (%, negative = inhibition) at 10uM” value was -13.3%. `Cc1ccc(CN2CCN(CC(=O)N/N=C/c3ccccc3F)CC2)cc1` was tested, and the “hERG current change (%, negative = inhibition) at 10uM” value was -66.4%. `Cc1ccc(C(=O)Nc2ccc3c(c2)OCO3)cc1S(=O)(=O)N1CCCCC1` was tested, and the “hERG current change (%, negative = inhibition) at 10uM” value was -18.8%. In the case of `COc1cc(NS(=O)(=O)c2ccc(N/C=C(\C=O)c3nc4cc(Cl)ccc4o3)cc2)nc(OC)n1`, the “hERG current change (%, negative = inhibition) at 10uM” value is reported as -2.34%. With `CC(=O)O[C@@H]1[C@H](OC(=O)CC(C)C)c2c(ccc3ccc(=O)oc23)OC1(C)C` the “hERG current change (%, negative = inhibition) at 10uM” value was -67.2%. `N#CCCN(Cc1cccnc1)C(=O)Nc1ccc(Cl)c(Cl)c1` was tested, and the “hERG current change (%, negative = inhibition) at 10uM” value was -26%. For `COc1ccc(NC(=O)c2cc(-c3cc(C)cc(C)c3O)n[nH]2)cc1Cl`, the “hERG current change (%, negative = inhibition) at 10uM” value was -4.52%. With `CCCCn1c(N)c(N(CCOC)C(=O)c2ccco2)c(=O)[nH]c1=O` the “hERG current change (%, negative = inhibition) at 10uM” value was 0.12%. For `O=C(NNc1nc2c(F)cc(F)cc2s1)c1ccccc1`, the “hERG current change (%, negative = inhibition) at 10uM” value was 8.87%. For `O=C(CN1CCSCC1)N/N=C/c1ccccc1F`, the “hERG current change (%, negative = inhibition) at 10uM” value was 0.735%. For `CCCCCn1c(CCNC(=O)c2cccs2)nc2ccccc21`, the “hERG current change (%, negative = inhibition) at 10uM” value was -52.5%. With `COC(=O)c1ccccc1S(=O)(=O)N1CCC(C(=O)OC(C)C(=O)NC(N)=O)CC1` (stereo not drawn) the “hERG current change (%, negative = inhibition) at 10uM” value was 29.7%. For `CC1CCCCC1NC(=O)CCN1C(=O)C2C3C=CC(C3)C2C1=O` (stereo not drawn), the “hERG current change (%, negative = inhibition) at 10uM” value was 13%. With `CCC1CCCCN1C(=O)c1cc2c(=O)n3cccc(C)c3nc2s1` (stereo not drawn) the “hERG current change (%, negative = inhibition) at 10uM” value was 4.01%. For `CCOC(=O)C1(CCCc2ccccc2)CCN(Cc2cn(CC)nc2C)CC1`, the “hERG current change (%, negative = inhibition) at 10uM” value was -74.1%. `Cc1cc(C)cc(N(CC(=O)NC2CCCC2)C(=O)CNC(=O)c2cccs2)c1` was tested, and the “hERG current change (%, negative = inhibition) at 10uM” value was 18%. In the case of `O=C(NCc1ccccn1)c1cc(-c2ccncc2)nc2ccccc12`, the “hERG current change (%, negative = inhibition) at 10uM” value is reported as -25.6%. For `Cc1ccc(Nc2nnc(SCC(=O)Nc3ncc(S(=O)(=O)c4ccc([N+](=O)[O-])cc4)s3)s2)cc1`, the “hERG current change (%, negative = inhibition) at 10uM” value was -14.5%. In the case of `COCCCNC(=O)C1CCC(CNS(=O)(=O)c2ccc(C)cc2)CC1` (stereo not drawn), the “hERG current change (%, negative = inhibition) at 10uM” value is reported as 14%.
